Data from PubChem BioAssay (NCATS).
Results filed as inconclusive are left out. Active and inactive are the calls of the source. The call rests on the fitted dose curve; in most records, active means well fitted inhibition curve with a large enough effect; inconclusive means small, poorly fitted or top-dose-only effect; inactive means no such curve, though single readings can be large or run the other way.

Tested on: Zika virus NS2B-NS3 protease (unlinked complex)
Test: Primary screen GU Rhodamine qHTS for Zika virus inhibitors: Unlinked NS2B-NS3 protease assay (AID 1347159); further: nearly all actives have a fitted effect of over 60% in size
Settings: Recombinant ZIKV NS2B-NS3 protease, Rhodamine110 substrate fluorescence; series mostly up to 107 µM; activity change, negative = inhibition: at the top concentration
Summary of the method: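 Noncovalent NS2B hydrophilic domain–NS3 protease domain complex (25 nM) preincubated 15 min at room temperature with compounds (up to 114 microM) in 10 mM Tris-HCl pH 8.0, 0.01% Tween 20; 1.5 microM Rhodamine110 substrate added, fluorescence change over 15 min fitted to Hill equation.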
On the % scale 0 is the no-effect control and ±100 the full control effect; potency means the concentration at half of the fitted maximal effect.

Row | Compound | activity change, negative = inhibition | Potency
1 | CCCC(CCC)C(=O)Nc1ccn([C@@H]2O[C@H](CO)[C@@H](O)C2(F)F)c(=O)n1 | -0.505% (inactive) | 
2 | COc1cccc(NCCC2(c3ccccc3)CC(C)(C)OC(C)(C)C2)c1 | 9.19% (inactive) | 
3 | CC(=O)OC1CCC2(C)C(CCC3(C)C2CC=C2C4C(C)C(C)CCC4(C)CCC23C)C1(C)C(=O)O (centres undefined) |  | 3.98 µM (active)
4 | O=S(=O)(Cc1ccccc1)Nc1ccc(-c2ccc3c(cnn3-c3ccc(F)cc3)c2)c(C(F)(F)F)c1 |  | 20 µM (active)
5 | COc1cccc(-c2cn(-c3ccc(CCN4CCC(O)CC4)cc3)c3ncnc(N)c23)c1 | 67.5% (inactive) | 
6 | C=C[C@@]1(C)CCC2C(=CCC3[C@]2(C)CCC[C@@]3(C)C(=O)O)C1 (some centres undefined) |  | 22.4 µM (active)
7 | Cc1cccc(CC(=O)N2CCc3c2ccc(-c2cn(C)c4ncnc(N)c24)c3F)n1 | 10.7% (inactive) | 
8 | Cc1ccc(C)c(-c2cc(C(F)(F)F)nn2-c2ccc(S(N)(=O)=O)cc2)c1 | 0% (inactive) | 
9 | CC(C)NCCCn1c(Sc2cc3c(cc2I)OCO3)nc2c(N)ncnc21 | 3.4% (inactive) | 
10 | C/C=C(/C)C(=O)O[C@H]1[C@H](OC(=O)/C(C)=C\C)[C@@]23C(CC1(C)C)[C@]1(CCC4[C@@]5(C)CC[C@H](O[C@@H]6O[C@H](C(=O)O)[C@@H](O)[C@H](O[C@@H]7O[C@H](CO)[C@H](O)[C@H](O)[C@H]7O[C@@H]7O[C@@H](C)[C@H](O)[C@@H](O)[C@H]7O[C@@H]7OC[C@@H](O)[C@H](O)[C@H]7O)[C@H]6O[C@@H]6O[C@H](CO)[C@H](O)[C@H](O)[C@H]6O)C(C)(C)C5CC[C@@]4(C)[C@]1(C)C[C@H]2O)O[C@H]3O (some centres undefined) |  | 3.98 µM (active)
11 | CC(=O)O[C@H]1C[C@H](OC(C)=O)[C@]2(C)[C@H](CC[C@@]34O[C@@H]3C3=C(C)C(=O)O[C@@H]3C[C@H]42)C1(C)C | 1.5% [at 57.1 µM] (inactive) | 
12 | C=C1CCC[C@]2(C)CC/C(=C(/CO)C(=O)OC)C[C@@H]12 |  | 20 µM (active)
13 | O=C(NCCN1CCC(n2c(=O)[nH]c3ccccc32)CC1)c1ccc2ccccc2c1 | 55.1% (inactive) | 
14 | COc1cc([C@H]2O[C@H](c3cc(OC)c4c(c3)OCO4)[C@H](C)[C@H]2C)cc(OC)c1OC | 16.4% [at 57.1 µM] (inactive) | 
15 | CC[C@H](C)/C=C(C)/C=C/C1=CC2=CC(=O)[C@]3(C)OC(=O)[C@@H](C(C)=O)[C@@H]3C2=CO1 |  | 10 µM (active)
16 | CCOc1ccc(CCNC(=O)c2cc3sc(Cl)cc3n2C)cc1OCC | -3.64% (inactive) | 
17 | C=C(CCC1C(C)(O)CCC2C(C)(C)C(O)CCC12C)C(O)CO (centres undefined) |  | 39.8 µM (active)
18 | C=C(C=O)[C@]1(O)C[C@@]2(C)C(=CC1=O)C=C[C@H](OC(=O)/C=C/C=C/[C@H](C)CC)[C@@H]2C |  | 8.91 µM (active)
19 | Cn1cc(C2=C(c3coc4ccccc34)C(=O)NC2=O)c2cc(Br)ccc21 |  | 25.1 µM (active)
20 | C=CC(C)(C)C12CC3C(=O)N4C(CC5(C(C)(C)C=C)c6ccccc6NC45)C(=O)N3C1Nc1ccccc12 (centres undefined) | -14.3% [at 57.1 µM] (inactive) | 

Row | Compound | activity change, negative = inhibition | Potency
21 | O=C(CSc1nc2ccccc2c(=O)n1-c1ccccc1)Nc1ccc2c(c1)CCC2 | 12.6% (inactive) | 
22 | CCn1c(=O)c(-c2ccc(Cl)cc2Cl)cc2cnc(Nc3ccc(N4CCNCC4)c(F)c3)nc21 | -44.8% (inactive) | 
23 | C=C1CC[C@@H](O)[C@]2(C)C[C@H]3OC(=O)C(=C)[C@H]3CC12 (some centres undefined) | -24.4% (inactive) | 
24 | Cc1cc(OCCCS(C)(=O)=O)cc(C)c1-c1cccc(COc2ccc(C3=CC(=O)NS3=O)cc2)c1 (centres undefined) |  | 3.55 µM (active)
25 | COc1cc2c(c(OC)c1CC=C(C)C)C[C@H](c1ccc(O)c(CC=C(C)C)c1O)CO2 |  | 17.8 µM (active)
26 | N#Cc1cccc(C(=O)Nc2cc(-c3ccccc3)nn2-c2ccccc2)c1 | 14.2% (inactive) | 
27 | O=C(O)CSc1cc(NS(=O)(=O)c2ccc(Br)cc2)c2ccccc2c1O |  | 3.16 µM (active)
28 | CN(C)CCC(CSc1ccccc1)Nc1ccc(S(=O)(=O)NC(=O)c2ccc(N3CCN(Cc4ccccc4-c4ccc(Cl)cc4)CC3)cc2)cc1[N+](=O)[O-] (centres undefined) |  | 7.94 µM (active)
29 | CCC[C@@]1(CCc2ccccc2)CC(O)=C([C@H](CC)c2cccc(NS(=O)(=O)c3ccc(C(F)(F)F)cn3)c2)C(=O)O1 |  | 8.91 µM (active)
30 | O=C(Nc1ccccc1)c1ccc(Nc2nnc(-c3ccc(O)cc3)c3ccccc23)cc1 |  | 14.1 µM (active)
31 | CC(C)(C[C@@](O)(Cc1cc2ccncc2[nH]1)C(F)(F)F)c1cc(F)ccc1O | 95.6% (inactive) | 
32 | O=C(N[C@H]1CCN(C(=O)c2cc(C(F)(F)F)cc(C(F)(F)F)c2)[C@H](Cc2ccc(Cl)cc2)C1)c1ccnc2ccccc12 | 10.4% [at 57.1 µM] (inactive) | 
33 | CC(=O)C1=C(O)C=C2Oc3c(C(C)=O)c(O)c(C)c(O)c3[C@]2(C)C1=O |  | 31.6 µM (active)
34 | COc1ccccc1N1CCN(CC(C(=O)NC(C)(C)C)c2ccccc2)CC1 (centres undefined) | 55.5% (inactive) | 
35 | O=C(N[C@H](Cc1cscn1)C(=O)N[C@@H](CC1CCCCC1)[C@@H](O)[C@@H](O)C1CC1)c1nc2ccccc2[nH]1 | 9.52% (inactive) | 
36 | CC12CCC3C1C(c1c(cc(O)c(C(=O)c4ccccc4)c1O)O2)C3(C)C (centres undefined) |  | 8.91 µM (active)
37 | C=CC(C)(C)c1[nH]c2ccccc2c1C[C@@H]1NC(=O)[C@H](C)NC1=O | -15.9% (inactive) | 
38 | O=C(Nc1cccc([N+](=O)[O-])c1)c1cccc(S(=O)(=O)N2CCCCCC2)c1 | 62.2% (inactive) | 
39 | Cc1c(Cl)cccc1S(=O)(=O)Nc1nc(NCCc2ccccc2)nc2c1CN(Cc1ccccc1)CC2 |  | 7.94 µM (active)
